The values below come from PubChem BioAssay (EPA / NIEHS).

Activity calls are given as the source filed them. How the source made its calls: active means hit-call score of the fitted dose curve at least 0.9, where 1 is the maximum; inactive means score below 0.9.

What all share (conditions): mRNA level, 48 h; actives raise or lower the signal
Read-out in experiment [1]: ABC Transporter (ABCC2), ABCC2 (gene 1244)
In words: LTEA_HepaRG_ABCC2: Life Technologies and Expression Analysis (LTEA) Assay for ABC Transporter (ABCC2) using HepaRG (AID 2283464). The method, boiled down:
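After plating and 48 h culture, HepaRG medium is replaced with serum-free induction medium and chemicals are added (8 concentrations, max 100 uM, 0.5% DMSO) for 48 h. Total RNA then undergoes qRT-PCR for ABCC2 with housekeeping normalization.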

Read-out in experiment [2]: Broad substrate specificity ATP-binding cassette transporter ABCG2 (Homo sapiens) (UniProt Q9UNQ0)
The experiment is described as follows: LTEA_HepaRG_ABCG2: Life Technologies and Expression Analysis (LTEA) Assay for ABC Transporter (ABCG2) using HepaRG (AID 2283465). The method, boiled down:
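ABCG2 transcript was quantified by TaqMan qRT-PCR against three housekeeping genes in HepaRG cells. Cells were treated in duplicate for 48 h across an 8-point half-log series up to 100 uM, with 0.5% DMSO vehicle. Gain or loss versus DMSO was fit.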

Read-out in experiment [3]: ATP-citrate lyase (ACLY), ACLY (gene 47)
In words: LTEA_HepaRG_ACLY: Life Technologies and Expression Analysis (LTEA) Assay for ATP-citrate lyase (ACLY) using HepaRG (AID 2283466). The method in brief: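 ACLY mRNA quantified by qRT-PCR on Fluidigm arrays against three housekeeping genes, after 48 h chemical treatment of HepaRG cells (top concentration 100 uM, half-log steps, 0.5% DMSO vehicle). Up- or down-regulation fitted relative to DMSO.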

Read-out in experiment [4]: Peroxisomal acyl-coenzyme A oxidase 1 (ACOX1) gene, ACOX1 (gene 51)
The experiment is described as follows: LTEA_HepaRG_ACOX1: Life Technologies and Expression Analysis (LTEA) Assay for Peroxisomal acyl-coenzyme A oxidase 1 (ACOX1) gene using HepaRG (AID 2283467). The method, boiled down:
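ACOX1 transcript levels were quantified by TaqMan qRT-PCR against three housekeeping genes after 48 h chemical exposure of differentiated human HepaRG cells. Exposure used eight half-log steps topping at 100 uM, 0.5% DMSO vehicle, in duplicate. Bidirectional curve fits were made relative to DMSO.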

Read-out in experiment [5]: Alkaline Phosphatase, Placental (ALPP) gene, ALPP (gene 250)
The experiment is described as follows: LTEA_HepaRG_ALPP: Life Technologies and Expression Analysis (LTEA) Assay for Alkaline Phosphatase, Placental (ALPP) gene using HepaRG (AID 2283468).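 On AC50: differentiated human HepaRG liver cells in serum-free induction medium.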 The method in brief: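 Using human liver HepaRG cells, chemicals are tested in duplicate over 48 h at half-log concentrations topping at 100 uM; phenobarbital 1 mM serves as induction control. ALPP mRNA change by qRT-PCR, bidirectional fit against vehicle.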

Read-out in experiment [6]: Bcl-2 (BAX) gene, BAX (gene 581)
The experiment is described as follows: LTEA_HepaRG_BAX: Life Technologies and Expression Analysis (LTEA) Assay for Bcl-2 (BAX) gene using HepaRG (AID 2283470). The method, boiled down: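 qRT-PCR read-out of BAX mRNA, normalized to three housekeeping genes, after 48 h chemical exposure of human HepaRG cells in serum-free induction medium; eight-point half-log series, top 100 uM, 0.5% DMSO vehicle; bidirectional fit versus DMSO.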

Read-out in experiment [7]: adenosine kinase (ADK) gene, ADK (gene 132)
In words: LTEA_HepaRG_ADK: Life Technologies and Expression Analysis (LTEA) Assay for adenosine kinase (ADK) gene using HepaRG (AID 2283471). The method in brief: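 Following 48 h exposure of HepaRG cells in 0.5% DMSO (top concentration 100 uM, duplicate wells), ADK mRNA induction or suppression was measured by qRT-PCR, normalised to ACTB/GAPDH/POLR2A, and fitted bidirectionally relative to vehicle.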

Read-out in experiment [8]: Alpha-fetoprotein (AFP) gene, AFP (gene 174)
The experiment is described as follows: LTEA_HepaRG_AFP: Life Technologies and Expression Analysis (LTEA) Assay for Alpha-fetoprotein (AFP) gene using HepaRG (AID 2283472). The method, boiled down:
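qRT-PCR (Fluidigm TaqMan) readout of AFP transcript, normalized to three housekeeping genes, fitted bidirectionally against 0.5% DMSO baseline. HepaRG cells received chemicals for 48 h in serum-free induction medium, top concentration 100 uM, half-log steps.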

Read-out in another experiment: BCL2L11 (gene 10018)
The experiment is described as follows: LTEA_HepaRG_BCL2L11: Life Technologies and Expression Analysis (LTEA) Assay for Bcl-2 (BCL2L11) gene using HepaRG (AID 2283473). The method, boiled down:
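Human hepatic HepaRG cultures are treated 48 h with test chemicals (maximum 100 uM, 0.5% DMSO vehicle). Expression of BCL2L11 is measured by qRT-PCR against ACTB, GAPDH and POLR2A, with activity in either direction scored relative to vehicle.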

Read-out in experiment [9]: Apolipoprotein A-V (APOA5) gene, APOA5 (gene 116519)
In words: LTEA_HepaRG_APOA5: Life Technologies and Expression Analysis (LTEA) Assay for Apolipoprotein A-V (APOA5) gene using HepaRG (AID 2283474). The method in brief:
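Concentration-response of APOA5 expression in HepaRG: eight half-log doses to 100 uM, 48 h, qRT-PCR normalized to ACTB/GAPDH/POLR2A, bidirectional fitting with 0.5% DMSO as baseline.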

Read-out in experiment [10]: Apoptosis regulator Bcl-2 (Homo sapiens) (UniProt P10415)
In words: LTEA_HepaRG_BCL2: Life Technologies and Expression Analysis (LTEA) Assay for Bcl-2 gene using HepaRG (AID 2283475). The method in brief: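 qRT-PCR read-out (Fluidigm TaqMan) of BCL2 transcript, normalised to three housekeeping genes, after 48 h chemical exposure of HepaRG cells; 8-point half-log series, top 100 uM, 0.5% DMSO vehicle. Gain or loss of signal fitted relative to DMSO baseline.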

Read-out in experiment [11]: Bcl-2 (BID) gene, BID (gene 637)
In words: LTEA_HepaRG_BID: Life Technologies and Expression Analysis (LTEA) Assay for Bcl-2 (BID) gene using HepaRG (AID 2283476). The method, boiled down: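 HepaRG, 48 h exposure, 8-pt half-log series, top 100 uM, 0.5% DMSO vehicle, duplicates. Readout: BID mRNA by TaqMan qRT-PCR; housekeeping-normalized; bidirectional curve fit vs DMSO baseline.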

Read-out in another experiment: Caspase-3 (Homo sapiens) (UniProt P42574)
In words: LTEA_HepaRG_CASP3: Life Technologies and Expression Analysis (LTEA) Assay for cysteine-aspartic acid protease (CASP3) using HepaRG (AID 2283477). The method in brief: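 Transcript-level assay: CASP3 mRNA in human HepaRG after 48 h treatment, eight half-log concentrations from 100 uM in 0.5% DMSO, quantified by qRT-PCR.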

Read-out in experiment [12]: Cytochrome P450 (CYP1A2), CYP1A2 (gene 1544)
The experiment is described as follows: LTEA_HepaRG_CYP1A2: Life Technologies and Expression Analysis (LTEA) Assay for Cytochrome P450 (CYP1A2) using HepaRG (AID 2283479). The method in brief: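 In duplicate wells, HepaRG cultures maintained in 0.5% DMSO were treated 48 h across an 8-point, half-log series topping at 100 uM; phenobarbital (1 mM) served as induction control. Expression was read by qRT-PCR.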

Read-out in experiment [13]: Cytochrome P450 2C19 (Homo sapiens) (UniProt P33261)
In words: LTEA_HepaRG_CYP2C19: Life Technologies and Expression Analysis (LTEA) Assay for CYP2C19 using HepaRG (AID 2283482). The method in brief: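 Endpoint: CYP2C19 mRNA change, bidirectional fit vs 0.5% DMSO. Cells: HepaRG, 48 h exposure, eight-point series topping at 100 uM. Quantitation: qRT-PCR normalized to ACTB, GAPDH, POLR2A.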

Read-out in a further experiment: CYP2C8 (gene 1558)
The experiment is described as follows: LTEA_HepaRG_CYP2C8: Life Technologies and Expression Analysis (LTEA) Assay for CYP2C8 using HepaRG (AID 2283483). The method, boiled down:
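CYP2C8 expression measured by TaqMan qRT-PCR and normalized to three housekeeping genes. HepaRG cultures were treated for 48 h with an eight-point half-log series topping at 100 uM, vehicle 0.5% DMSO, duplicates; fitted both directions against DMSO.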

Read-out in experiment [14]: cysteine-aspartic acid protease (CASP8), CASP8 (gene 841)
In words: LTEA_HepaRG_CASP8: Life Technologies and Expression Analysis (LTEA) Assay for cysteine-aspartic acid protease (CASP8) using HepaRG (AID 2283480). The method in brief:
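CASP8 transcript measured by TaqMan qRT-PCR with ACTB/GAPDH/POLR2A normalization, after 48 h chemical exposure of HepaRG cells in serum-free induction medium. Eight concentrations, top 100 uM, half-log steps, 0.5% DMSO vehicle; fits in both directions versus DMSO.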

Read-out in experiment [15]: Cytochrome P450 (CYP2B6), CYP2B6 (gene 1555)
In words: LTEA_HepaRG_CYP2B6: Life Technologies and Expression Analysis (LTEA) Assay for Cytochrome P450 (CYP2B6) using HepaRG (AID 2283481). The method in brief: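 Human HepaRG, 48 h dosing, 0.5% DMSO vehicle, top dose 100 uM. CYP2B6 transcript by qRT-PCR, housekeeping-normalized, bidirectional curve fit.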

Read-out in experiment [16]: Cytochrome P450 (CYP24A1), CYP24A1 (gene 1591)
In words: LTEA_HepaRG_CYP24A1: Life Technologies and Expression Analysis (LTEA) Assay for Cytochrome P450 (CYP24A1) using HepaRG (AID 2283478). The method, boiled down:
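Gene expression of CYP24A1 by TaqMan qRT-PCR in HepaRG after 48 h treatment, highest concentration 100 uM; activity fitted in both directions relative to DMSO vehicle.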

Chain of Broad substrate specificity ATP-binding cassette transporter ABCG2 (Homo sapiens) (Q9UNQ0 whole entry, looked up): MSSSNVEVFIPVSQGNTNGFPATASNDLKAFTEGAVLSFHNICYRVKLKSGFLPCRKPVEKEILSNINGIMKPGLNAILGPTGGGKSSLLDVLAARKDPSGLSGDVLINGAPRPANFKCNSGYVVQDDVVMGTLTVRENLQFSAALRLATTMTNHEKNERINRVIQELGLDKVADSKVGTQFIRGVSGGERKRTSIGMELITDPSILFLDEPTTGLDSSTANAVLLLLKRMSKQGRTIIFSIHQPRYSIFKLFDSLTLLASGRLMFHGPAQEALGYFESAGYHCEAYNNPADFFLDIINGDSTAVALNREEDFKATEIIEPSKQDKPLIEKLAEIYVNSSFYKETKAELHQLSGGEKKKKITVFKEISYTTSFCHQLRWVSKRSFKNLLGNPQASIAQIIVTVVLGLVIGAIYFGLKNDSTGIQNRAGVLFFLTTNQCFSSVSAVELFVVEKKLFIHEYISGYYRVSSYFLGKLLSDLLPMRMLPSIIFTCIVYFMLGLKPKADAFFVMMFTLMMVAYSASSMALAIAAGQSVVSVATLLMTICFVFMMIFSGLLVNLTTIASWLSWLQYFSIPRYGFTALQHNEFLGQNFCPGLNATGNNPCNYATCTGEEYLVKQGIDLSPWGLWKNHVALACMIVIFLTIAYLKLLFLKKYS
Chain of Caspase-3 (Homo sapiens) (P42574 whole entry, looked up): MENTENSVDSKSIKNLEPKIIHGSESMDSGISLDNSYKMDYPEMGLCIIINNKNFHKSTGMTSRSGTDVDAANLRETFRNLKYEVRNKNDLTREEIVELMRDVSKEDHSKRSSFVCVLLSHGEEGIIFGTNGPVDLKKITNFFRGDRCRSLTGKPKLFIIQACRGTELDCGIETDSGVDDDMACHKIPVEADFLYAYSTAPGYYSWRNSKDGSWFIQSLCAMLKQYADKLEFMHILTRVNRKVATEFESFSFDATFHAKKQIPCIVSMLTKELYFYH
Chain of Apoptosis regulator Bcl-2 (Homo sapiens) (P10415 whole entry, looked up): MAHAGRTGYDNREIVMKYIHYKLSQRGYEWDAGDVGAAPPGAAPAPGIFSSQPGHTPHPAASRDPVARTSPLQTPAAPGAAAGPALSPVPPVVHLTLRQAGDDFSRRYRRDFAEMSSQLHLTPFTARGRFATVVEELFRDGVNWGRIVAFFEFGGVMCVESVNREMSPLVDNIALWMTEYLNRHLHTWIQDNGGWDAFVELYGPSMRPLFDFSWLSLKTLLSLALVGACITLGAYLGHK
Chain of Cytochrome P450 2C19 (Homo sapiens) (P33261 whole entry, looked up): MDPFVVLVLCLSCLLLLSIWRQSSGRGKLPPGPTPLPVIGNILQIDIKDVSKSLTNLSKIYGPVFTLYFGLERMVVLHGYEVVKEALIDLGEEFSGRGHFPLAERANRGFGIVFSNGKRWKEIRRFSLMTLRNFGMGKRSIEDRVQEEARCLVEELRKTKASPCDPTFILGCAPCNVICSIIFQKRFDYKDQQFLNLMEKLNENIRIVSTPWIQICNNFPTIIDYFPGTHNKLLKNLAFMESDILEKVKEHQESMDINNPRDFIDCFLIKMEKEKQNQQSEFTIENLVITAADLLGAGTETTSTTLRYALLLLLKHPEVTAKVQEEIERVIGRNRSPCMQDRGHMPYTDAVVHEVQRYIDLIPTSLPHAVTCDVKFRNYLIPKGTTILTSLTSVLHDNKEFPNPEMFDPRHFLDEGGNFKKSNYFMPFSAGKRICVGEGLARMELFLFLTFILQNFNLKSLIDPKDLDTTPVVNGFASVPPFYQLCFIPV

Take `O=C(O)C1C2CCC(O2)C1C(=O)O` (stereo not given): the compound was called inactive (in [1]; in [3]; in experiment [4]; in experiment [6]; in experiment [7]; with BCL2L11 (gene 10018)). In addition, the compound was classed as inactive (in experiment [10]; in experiment [11]; in the experiment with Caspase-3 (Homo sapiens)). For the same compound, the AC50 in experiment [2] was 14.2 µM (active); in experiment [5], 20.1 µM (active); in experiment [8], 75.3 µM (active); in experiment [9] it was 67.8 µM (active); in [12], 50 µM (active); in [13], 82 µM (active). Moreover, the AC50 with CYP2C8 (gene 1558) is 58.9 µM (active).
For `Cc1cc(N=Nc2ccccc2C)ccc1N`, the AC50 in experiment [1] is 3.17 µM (active); in experiment [3], 0.387 µM (active); in [4] it was 2.57 µM (active); in experiment [5], 12.6 µM (active); in experiment [6], 1.99 µM (active); in [7], 4.93 µM (active). Moreover, the AC50 was 4.69 µM (active) in experiment [8]; 3.13 µM (active) with BCL2L11 (gene 10018); 2.97 µM (active) in experiment [9]; 78 µM (active) in experiment [10]; 31.4 µM (active) in experiment [12]; 5.08 µM (active) in [15]. The concentration at half-maximal activity (AC50) was 4.72 µM (active) in experiment [13] and 5.98 µM (active) with CYP2C8 (gene 1558). Besides, the outcome (in experiment [2]; with Caspase-3 (Homo sapiens); in [14]) was inactive.
Consider `CC(C)COC(=O)c1ccccc1C(=O)OCC(C)C`, for which the outcome in [1], in experiment [2], in [3], in experiment [4], in experiment [5] and in experiment [6] was inactive. Moreover, the call (in experiment [7]; in experiment [8]; in the experiment with BCL2L11 (gene 10018); in experiment [9]; in experiment [11]; with Caspase-3 (Homo sapiens)) was inactive. Moreover, the outcome (in [14]; in experiment [13]; with CYP2C8 (gene 1558)) was inactive. Also, the half-maximal activity concentration (AC50) in experiment [12] was 32.5 µM (active).
With `Cc1ccc(N=C=O)cc1N=C=O`, the compound was classed as inactive in experiment [1], in experiment [2], in experiment [4], in experiment [5], in experiment [6] and in experiment [7]. The outcome (with BCL2L11 (gene 10018); in experiment [9]; in experiment [11]; in the experiment with Caspase-3 (Homo sapiens); in experiment [12]; in [14]) was inactive. Besides, the compound was called inactive (in experiment [13]; with CYP2C8 (gene 1558)). Further, the AC50 in experiment [3] was 12.5 µM (active); in [8], 50 µM (active).
As for `O=[N+]([O-])c1ccc(Oc2ccc(Cl)cc2Cl)cc1`, the call (in experiment [1]; in experiment [3]; in experiment [4]; in experiment [6]; in [7]; with BCL2L11 (gene 10018)) was inactive. The compound was classed as inactive (in [9]; in [10]; in experiment [11]; in the experiment with Caspase-3 (Homo sapiens); in experiment [16]; in [14]). Besides, in the experiment with CYP2C8 (gene 1558), the outcome was inactive. Besides, the AC50 in [2] was 14.5 µM (active); in experiment [8], 66.9 µM (active); in experiment [12], 27.2 µM (active); in experiment [15] it was 12.8 µM (active); in experiment [13], 12.4 µM (active).
`Cn1cc(-c2ccccc2)c(=O)c(-c2cccc(C(F)(F)F)c2)c1`: the AC50 was 5.1 µM (active) in experiment [1]; 10.6 µM (active) in experiment [2]; 50 µM (active) in experiment [5]; 87.5 µM (active) in experiment [12]; 1.09 µM (active) in [15]; 4.63 µM (active) in [13]. The AC50 in the experiment with CYP2C8 (gene 1558) was 3.59 µM (active). Besides, the call (in experiment [3]; in experiment [4]; in experiment [6]; in experiment [7]; in experiment [8]; in the experiment with BCL2L11 (gene 10018)) was inactive. The outcome (in [9]; in experiment [11]; with Caspase-3 (Homo sapiens); in experiment [14]) was inactive.

For orientation: AC50 means the concentration giving half of the maximal activity seen.
